Screens (PubChem)
CHX counter: counter-screen hit for Shiga toxin inhibitors, cycloheximide. cell reporter, cycloheximide protein synthesis inhibition counterscreen. max response, %. 12% of 300,000 active. AID 2314; in the data active means max response mostly above about 13%, no sharp cut-off; inactive means mostly below about 14%; further: read at 38.3 µM for the half of the compounds with a filed dose
LmPK inhibitor: inhibitors of Leishmania mexicana pyruvate kinase | purified LmPK, Kinase-Glo ATP luminescence, 1 h | Potency, µM (titrated, usually from 57.5 µM), usual class: inhibitors | Q27686 | 0.37% of 290,000 active
Target sequence (Q27686 whole entry, looked up): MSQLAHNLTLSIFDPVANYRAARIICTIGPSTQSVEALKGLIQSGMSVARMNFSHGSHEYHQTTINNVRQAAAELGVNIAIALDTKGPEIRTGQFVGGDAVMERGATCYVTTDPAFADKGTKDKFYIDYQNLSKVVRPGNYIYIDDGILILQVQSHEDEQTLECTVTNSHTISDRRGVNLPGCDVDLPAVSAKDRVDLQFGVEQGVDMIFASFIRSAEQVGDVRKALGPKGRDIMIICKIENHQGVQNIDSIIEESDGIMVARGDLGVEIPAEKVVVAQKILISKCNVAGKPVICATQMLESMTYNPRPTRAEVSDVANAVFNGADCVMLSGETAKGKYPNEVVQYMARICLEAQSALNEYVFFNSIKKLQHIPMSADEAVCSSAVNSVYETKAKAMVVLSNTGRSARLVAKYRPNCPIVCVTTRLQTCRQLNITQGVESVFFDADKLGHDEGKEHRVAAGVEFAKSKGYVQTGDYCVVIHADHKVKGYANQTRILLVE
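Purified LmPK (0.1 nM) converted ADP (0.1 mM) to ATP with PEP (0.5 mM) in imidazole buffer pH 7.2 with KCl and MgCl2, 1 h at room temperature. ATP was read by Kinase-Glo luminescence; data normalized to uninhibited and no-enzyme controls.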
Tb PYK inh: T. brucei pyruvate kinase inhibition; 0.12% of 410,000 active; Potency, µM (highest dose often 76.8 µM), hits mostly inhibitors; TbPYK enzyme, Kinase-Glo Plus ATP luminescence, 45 min; Q57TT1; further: nearly all actives have a fitted effect of over 50% in size
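Luminescent Kinase-Glo Plus end-point after 45 min room-temperature reaction of T. brucei pyruvate kinase started with 130 uM ADP (final). Buffer TEA 50 mM pH 7.2 with KCl, MgCl2, BSA, Tween-20; titration-based qHTS with fitted concentration-effect curves.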
Shiga inhibitor: inhibitors of Shiga toxin in Vero cells; Vero cells, Shiga toxin protein synthesis inhibition reporter; inhibition, % at 38.7 µM; 9.2% of 290,000 active; in the data active means inhibition mostly above about 28%, no sharp cut-off; inactive means mostly below about 43%
RE007 growth inh: less growth of the S. pombe RE007 Vpr strain. S. pombe RE007 Vpr strain, BacTiter-Glo ATP luminescence, 24 h. Potency, µM (titrated, usually from 92.2 µM), usual class: inhibitors. 0.21% of 360,000 active. AID 651644; active means well fitted falling curve with a large enough effect; inconclusive means small, poorly fitted or top-dose-only effect; inactive means no such curve, though single readings can be large or run the other way; further: nearly all actives have a fitted effect of over 50% in size
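Fission yeast strain RE007, carrying one chromosomally integrated HIV-1 vpr copy, was seeded at OD 0.01 in PMG+AL medium with 23 nL pinned compound. After 24 h at 30 °C and 99% humidity, viability was read by BacTiter-Glo luminescence.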
Giardia FBPA inh: inhibitors of Giardia lamblia fructose-1,6-bisphosphate aldolase | A8B2U2 | Potency, µM (series often up to 59.6 µM), actives largely listed as inhibitors | AID 2451 | 0.71% of 290,000 active | purified Giardia FBPA; further: nearly all actives have a fitted effect of over 55% in size
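40 nM FBPA preincubated 10 min at RT with compound (up to 57.5 uM final), then substrate plus GAPDH/TPI/NAD/arsenate coupling and diaphorase/resazurin added. Fluorescence read after 20 min at RT, 525/598 nm.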
A number is an active result; . = inactive; ? = inconclusive; / = no result shown; [ ] = remark or other dose. The sample as a whole holds a higher share of hits than the screen did. Unless noted, the call rests on the fitted dose curve; in most records, active means well fitted curve in the direction sought with a large enough effect; inconclusive means small, poorly fitted or top-dose-only effect, or another doubt; inactive means no such curve, though single readings can be large; an effect the other way counts as inactive or inconclusive.

SMILES	CHX counter	LmPK inhibitor	Tb PYK inh	Shiga inhibitor	RE007 growth inh	Giardia FBPA inh
CCC(=O)NC(=S)Nc1ccccc1F	.	.	.	.	.	.
Cc1cccnc1NC(=O)CNC(=O)COc1ccccc1	/	/	.	/	.	/
CCOC(=O)/C=C/c1cnn(-c2ccccc2)c1	88.5	.	.	168.7	.	.
CCOc1cc(/C=N/Nc2nncc(-c3ccccc3)n2)ccc1O	.	.	.	.	.	.
Clc1ccc(CSc2ccc(-c3ccco3)nn2)cc1	23	.	.	126	.	.
O=C(CSc1nnnn1C1CCCC1)Nc1ccccc1F	13	.	.	31	.	.
COc1c(/C=N/NC(=O)c2ccccc2O)c(CCN(C)C(C)=O)cc2c1OCO2	16	.	.	57	.	.
O=C(CN1CCCCC1)Nc1ccc(S(=O)(=O)NC2CCCCC2)cc1	.	.	.	.	.	.
CC1=C(c2ccc(NN=C(C#N)C#N)cc2)NNC(=O)C1	/	/	.	/	/	/
Cc1ccc(/C=C/C(=O)N2CCCN(C(=O)/C=C/c3ccc(C)cc3)CC2)cc1	16.3	.	.	.	.	.
Cn1cc(C(=O)O)c(=O)c2cc(S(=O)(=O)N3CCOCC3)ccc21	/	/	.	/	/	/
O=C(Nc1ccc(Cl)cc1)C1C2C=CC3(O2)C1C(=O)N(CCN1CCCCC1)C3C(=O)NC1CCCCC1 (configuration not stated)	.	.	.	.	.	.
Clc1ccc(-c2cnc(Oc3ccccc3)nc2)cc1	74	.	.	163	.	.
O=C(NCc1ccccn1)c1cc(-c2ccccc2)nc2ccccc12	.	.	.	.	.	.
O=C(O)c1cc(/C=C/c2ccc(N3CCOCC3)c([N+](=O)[O-])c2)nc2ccccc12	.	?	.	.	.	.
CCOC(=O)CCCC(=O)N1CCOCCOCCN(C(=O)CCCC(=O)OCC)CCOCCOCC1	43.4	.	.	62.6	.	.
COc1ccc(-c2cn3cccnc3n2)cc1Br	15	.	.	99	.	.
Cc1ccc(OCC(=O)Nc2sc3c(c2C#N)CCC3)cc1C	.	.	.	.	.	.
Cc1cccc(OCCn2c(=S)[nH]c3ccccc32)c1	13	.	?	.	.	.
Cc1ccc(CC(=O)Nc2nc3c(s2)CCCC3)cc1	.	.	.	.	.	.
CCc1c(C(=O)N/N=C/c2cccs2)nnn1-c1nonc1N	23	.	.	45	.	.
CN(C)c1ncc2ncc(=O)n(C)c2n1	/	/	.	/	/	.
CCN(C(=O)COC(=O)c1ccccc1Nc1ccccc1)c1c(N)n(Cc2ccccc2)c(=O)[nH]c1=O	/	/	.	/	.	/
CCCCNC(=O)CSc1nc2n[nH]c(C)c2c(=N)n1-c1ccccc1CC	/	/	.	/	/	/
O=C(/C=C/c1ccc(Cl)cc1)NCCSc1ccccc1	.	.	.	.	.	.
SMILES	CHX counter	LmPK inhibitor	Tb PYK inh	Shiga inhibitor	RE007 growth inh	Giardia FBPA inh
COC(=O)c1c(NC(=O)C2CC2)sc(C(=O)Nc2ccccc2)c1C	25	.	.	52	.	.
O=C(CNC(=O)c1ccc(Br)cc1)c1ccc(Br)cc1	.	.	.	.	.	.
CN[C@H]1C[C@H]2c3[nH]c4ccc(-c5ccc(OC)cc5)cc4c3CCN2C(=O)[C@H]1[C@H](C)O	/	/	.	/	.	/
Cc1ccc(/C=C/C(=O)c2ccc(C)cc2)cc1	68	.	.	83	.	.
Cc1cc(NC(=O)COC(=O)c2ccccc2Cl)no1	/	/	.	/	.	/
O=P(O)(O)c1ccccc1OCCOCCOCCOCCOc1ccccc1P(=O)(O)O	42.1	.	.	.	.	.
Cc1cccc(C(=O)NC2CCCCCCC2)c1	45	.	.	78	.	.
Cc1ccc(NC(=S)N(CCN(C)C)Cc2cc3cc(C)cc(C)c3[nH]c2=O)cc1	.	.	.	.	/	.
COc1ccc(-c2cc(C(=O)N3CCCCCC3)no2)cc1	20	.	.	70	.	.
CCc1ccccc1N1CSC2=C(C#N)C(c3ccccc3F)CC(=O)N2C1 (configuration not stated)	.	.	8.9µM	.	.	6.3µM
O=C(O)/C=C/C(=O)Nc1ccccc1C(=O)OCC(=O)c1ccc2c(c1)OCCO2	25	.	.	75	.	.
CNS(=O)(=O)c1ccc(NC(=S)Nc2ccc3c(c2)OCO3)cc1	29	.	.	55	.	.
CC(=O)N1CCN(c2ccc(NC(=O)c3ccc4c(c3)OCCO4)cc2Cl)CC1	28	.	.	.	.	?
Cc1cccc(NC(=O)c2sc3nc4c(cc3c2N)CN(C(C)C)CC4)c1	/	/	.	/	/	/
O=C(CNC(=O)c1ccccc1C(=O)O)c1ccccc1	49	.	.	62	.	.
COc1ccc(C2=NN(S(C)(=O)=O)C(c3ccc4nccnc4c3)C2)cc1 (configuration not stated)	79	.	.	60	.	.
CNc1nc(-c2ccc3c(c2)CCN3C(=O)c2ccccc2F)cs1	53.6	.	.	94.5	.	.
Cc1ccc(/C=C2\CCC(C3CCCC3)C2=O)cc1 (configuration not stated)	56	.	.	61	.	.
Cc1cccc2nc(-c3cccc(NC(=O)Cc4ccccc4)c3)cn12	.	.	.	.	.	.
NNc1nc2ccc(F)cc2s1	78.1	.	.	136.5	.	?
CCOC(=O)c1sc2nc(C)nc(SCC(=O)NC3CCS(=O)(=O)C3)c2c1C (configuration not stated)	.	.	.	.	.	.
CCN1C(=O)S/C(=C/c2ccsc2)C1=O	.	.	.	.	.	.
CCN1C(=O)[C@H]2[C@@H](c3ccc(C)cc3)N[C@]3(CCCN(Cc4ccc(Cl)cc4)C3=O)[C@H]2C1=O	/	/	.	/	.	/
CCOc1ccc(NC(=O)CC2C(=O)N(c3ccccc3)C(=O)N2C2CCCCC2)cc1 (configuration not stated)	/	/	.	/	/	/
COc1ccc(NC(=O)C2CC(c3ccccc3Cl)=NO2)cc1 (configuration not stated)	14	.	.	.	.	.
COc1ccc(CNc2nc(-c3ccccc3)nn2S(=O)(=O)c2ccccc2)cc1	/	/	.	/	/	/
NC(=O)Cc1ncc(C(F)(F)F)cc1Cl	.	.	.	.	.	.
COc1ccc(CC(=O)Nc2ccc(-c3cn4ccccc4n3)cc2)cc1	25.2	.	.	112.4	.	.
CC(C)c1ccc2nc3sc(C(=O)N4CCc5ccccc5C4)c(N)c3cc2c1	24	.	.	.	.	.
